# Source: PubChem BioAssay AID504332 (National Center for Advancing Translational Sciences (NCATS), 2011)
# Hit rate of the full screen: of about 350,000 compounds, about 31,000 (8.9%) were called active. Entries that show only a call come without a potency. Roughly 15% stayed inconclusive and do not appear here. Only a selection was taken, and actives are over-represented in it overall. Values without a mark were called inactive. Calls follow the shape of the dose curve; as a rule, active = well fitted inhibition curve with a large enough effect; inconclusive = small, poorly fitted or top-dose-only effect; inactive = no such curve, though single readings can be large or run the other way.
# Target: Histone-lysine N-methyltransferase EHMT2 (Homo sapiens) (UniProt Q96KQ7)
# Sequence (Q96KQ7 913-1193 limits assumed): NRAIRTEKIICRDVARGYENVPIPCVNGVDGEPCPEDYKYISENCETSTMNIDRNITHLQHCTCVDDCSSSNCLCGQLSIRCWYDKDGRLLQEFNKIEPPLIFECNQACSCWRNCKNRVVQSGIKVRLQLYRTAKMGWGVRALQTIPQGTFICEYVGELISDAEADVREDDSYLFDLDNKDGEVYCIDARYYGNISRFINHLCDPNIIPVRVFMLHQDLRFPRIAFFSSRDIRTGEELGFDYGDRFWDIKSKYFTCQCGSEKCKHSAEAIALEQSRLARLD
# Test: qHTS Assay for Inhibitors of Histone Lysine Methyltransferase G9a; also: nearly all actives have a fitted effect of over 75% in size
# Settings: G9a H3K9 monomethylation, AlphaScreen, 2 h; series mostly up to 59 µM
# How it was run: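 AlphaScreen detection with an anti-monomethyl H3K9 antibody quantified product after a 2 h room-temperature reaction containing 500 nM biotinylated H3K9 peptide, 20 µM SAM and 20 nM enzyme, which had been preincubated 15 min with compound.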
# Potency is read from the fitted curve at half-maximal effect.
Compound,Potency,"activity, negative = inhibition"
N#C/C=C1\Sc2ccccc2C(=O)N1CC(=O)N1CCN(S(=O)(=O)c2ccccc2)CC1,70.8 µM (active),
Nc1nc(SCC(=O)NNc2c(Cl)cc(Cl)cc2Cl)n[nH]1,10 µM (active),
Cc1ccc(/C=N/NC(=S)Nc2cccc(S(=O)(=O)N(C)C)c2)o1,50.1 µM (active),
N#Cc1c(NC(=O)c2ccc(N3CCOCC3)c([N+](=O)[O-])c2)sc2c1CCCC2,inactive,
C=CCNC(=S)/N=c1/ccccn1Cc1ccccc1,31.6 µM (active),
CCCCn1c(N)c(N(CCOC)C(=O)c2cccc(OCc3ccccc3)c2)c(=O)[nH]c1=O,inactive,
O=C(c1cn(-c2ccccc2)nc1-c1cc2ccccc2oc1=O)N1CCOCC1,inactive,
Cc1noc(C)c1C(=O)OCC(=O)/C=C1\N(C)c2ccccc2C1(C)C,inactive,
O=C(c1ccc(Cl)c([N+](=O)[O-])c1)N1CCN(c2ccccc2)CC1,,-43.7% [at 102 µM]
COc1cc(OC)c(NC(=O)Cc2ccc(-n3c(C)nc4cccnc43)cc2)cc1Cl,inactive,
CCOC(=O)C1CCCN(S(=O)(=O)c2ccc3c(c2)C(C)(C)C(=O)N3C)C1 (stereo not given),,-2.18% [at 102 µM]
COc1ccc(-c2nnc(SCC(=O)Nc3ccc(C(C)C)cc3)nc2-c2ccc(OC)c(OC)c2)cc1OC,inactive,
CN(C)c1ccc(/C=N/NC(=O)c2ccc(Cn3cc(Br)cn3)o2)cc1,39.8 µM (active),
OCCn1c(-c2ccccc2)csc1=Nc1ccccc1,44.7 µM (active),
CCOc1cc(C(=O)NCCc2csc3nc(-c4ccc(C)cc4)nn23)cc(OCC)c1OCC,inactive,
O=C(N/N=C/c1ccoc1)c1ccc(Cl)cc1Cl,inactive,
CCOC(=O)c1cc2c(=O)n3ccccc3nc2n(CCCOC)c1=NC(=O)C(C)Oc1ccccc1 (stereo not given),inactive,
O=C(CCN1C(=O)C2C3CCC(C3)C2C1=O)Nc1ccc(Cl)cc1Cl (stereo not given),inactive,
O=C(CN1C(=O)COc2ccc(Cl)cc21)Nc1ccc(N2CCOCC2)cc1,,-10.1% [at 102 µM]
O=C(Nc1cn(-c2ccccc2)nc1-c1ccccc1)c1ccccc1,inactive,
Cc1cccc(OCc2nnc(SCn3nnc4ccccc4c3=O)o2)c1,inactive,
CCc1c(C)nc(N2CCN(Cc3ccccc3)CC2)[nH]c1=O,,-41.6% [at 12.7 µM]
CCC(C(=O)OC)n1cnc2scc(-c3ccc(C)cc3)c2c1=O (stereo not given),inactive,
O=C(Cc1ccccc1)Nc1sc2c(c1C(=O)Nc1ccc(Br)cc1)CCC2,inactive,
O=C(Cn1nc([N+](=O)[O-])nc1Br)NC1CCCCC1,inactive,

Compound,Potency,"activity, negative = inhibition"
CCOC(=O)c1cccc(NC(=O)c2cc(S(=O)(=O)N3CCCC(C)C3)cn2C)c1 (stereo not given),inactive,
CCOC(=O)Nc1sc(C(=O)N(C)C)c(C)c1C(=O)OCC,,27.3% [at 102 µM]
COc1ccc(NC(=O)COCc2cc(-c3ccco3)on2)cc1,inactive,
CC(=O)Nc1ccc(NC(=O)CSc2nnc(COc3ccccc3C)n2CC2CCCO2)cc1 (stereo not given),inactive,
Cn1c(CCC(=O)Nc2ccccc2F)nnc1SCC(=O)Nc1ccccc1Cl,inactive,
CN(C)CCOC1c2ccccc2-c2ccccc21,22.4 µM (active),
O=C(Nc1cc2c3c(c1)CC(=O)N3CCC2)c1ccccc1F,,-28.2% [at 102 µM]
COc1ccc(C2CC(=O)Nc3c2c(=O)nc2c(C)cccn32)cc1OC (stereo not given),inactive,
O=C(Nc1c2c(nn1-c1ccc(F)cc1)CS(=O)C2)C12CC3CC(CC(C3)C1)C2 (stereo not given),inactive,
CCOC(=O)CC1COCCN1C(=O)c1cc(COc2ccc(F)c(F)c2)on1 (stereo not given),inactive,
Cc1ccc2nc(NC(=O)c3nc(SCc4ccccc4F)ncc3Cl)sc2c1,inactive,
CC(C)CC(=O)N1CCN(Cc2ccccc2Br)CC1,20 µM (active),
CCCSc1nc2sc3c(c2c(=O)n1-c1cccc(Br)c1)CC(C)(C)OC3,inactive,
O=C(Nc1ccc(Oc2ccccc2)cc1)C1CCN(S(=O)(=O)c2ccc(Cl)cc2)CC1,inactive,
N#Cc1c(-c2ccccc2)c(-c2ccccc2)n[nH]c1=O,inactive,
O=C(CSc1nnc(CNC(=O)c2ccccc2)n1-c1ccc(F)cc1)Nc1ccccc1F,inactive,
CN(C)c1ccc(/C=N\S(=O)(=O)c2ccccc2)cc1,inactive,
Cc1cc(C(=O)CCC(=O)NNC(=O)c2ccccc2O)c(C)s1,inactive,
Cc1c(C(=O)OCC(=O)N2CCCC2=O)oc2ccccc12,,-40.6% [at 102 µM]
CN(C)c1ccc(-n2cccc2/C=C2/SC(=Nc3ccc(F)cc3)NC2=O)cc1,inactive,
O=C(CSc1nnc(-c2cnccn2)n1Cc1ccco1)c1ccc(Cl)c(Cl)c1,50.1 µM (active),
COc1cc(C(=O)Nn2c(O)c(C3=c4ccccc4=NC3=O)sc2=S)ccc1O,44.7 µM (active),
O=C(O)CCCN1C(=O)c2ccccc2Sc2ncccc21,50.1 µM (active),
O=C(Nc1ccccc1Br)c1cc(CN2CCCC2)on1,inactive,
Cc1cccc(C(=O)Nc2ccccc2-c2nnn(CC(=O)Nc3ccc4c(c3)OCCO4)n2)c1,,48.1% [at 12.7 µM]
